The nature of assay [1]: ACEA_AR_agonist_AUC_viability: ACEA Biosciences xCELLigence Real-Time Cell Analysis on Androgen Receptor Agonism for Viability (AID 2283775).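 For AC50: viability read 80 hours after compound addition.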 In short, it runs like this:
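22Rv1 cells; impedance growth kinetics; 8-pt 1:4 dilutions from 100 uM top final, ≤0.5% DMSO; n = 2; 80 h read; AUC viability, loss-of-signal vs DMSO.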

A short description of assay [2]: ACEA_AR_antagonist_AUC_viability: ACEA Biosciences xCELLigence Real-Time Cell Analysis on Androgen Receptor Antagonism for Viability (AID 2283776).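 Note: 22Rv1 human prostate cancer cells growing on impedance electrode plates; area under impedance growth curve at 80 h after dosing as viability; hits lower the growth signal relative to DMSO meaning cytotoxicity.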 In short, it runs like this:
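Impedance read-out (RT-CES): area under growth curve at 80 h post-dose, loss of signal scored vs DMSO baseline. 22Rv1 cells; 8-pt 1:4 series, top 100 uM final, ≤0.5% DMSO; biological duplicate.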

Assay [3] can be described thus: ACEA_ER_AUC_viability: ACEA Biosciences xCELLigence Real-Time Cell Analysis on Estrogen Receptor Agonism for Viability (AID 2283782).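 Note: hit means loss of impedance signal meaning reduced cell growth or viability.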 In outline: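 Viability endpoint: reduced impedance area under the curve relative to DMSO, recorded by real-time electrode sensing over ~80 h of continuous exposure. Duplicate plates of T47D in hormone-depleted medium; eight concentrations, 1:4 dilutions, 100 uM maximum.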

Results filed as inconclusive are left out. Active and inactive are the calls of the source. Rule for the calls: active = hit-call score of the fitted dose curve at least 0.9, where 1 is the maximum; inconclusive = response in the unintended direction; inactive = score below 0.9. Peptide text beside a SMILES is read from it.

In general, AC50 refers to the midpoint of the concentration-response curve, whichever way the signal moves.

As for `O=S(=O)(O)c1ccc(N=Nc2c(O)ccc3ccccc23)cc1`, the outcome in assay [1] and in assay [2] was inactive.

On to `CC1=NN(c2ccc(S(=O)(=O)O)cc2)C(=O)C1N=Nc1ccccc1` (stereo unspecified), for which the call in assay [1], in assay [2] and in assay [3] was inactive.

Turning to `CC(C)(C)N`, the result in assay [1], in assay [2] and in assay [3] was inactive.

With `CCCCCCCCCCCCc1ccc(O)cc1`, the concentration at half-maximal activity (AC50) was 16.6 µM (active) in assay [1], 16.6 µM (active) in assay [2] and 20 µM (active) in assay [3].

In the case of `O=C(OCCc1ccccc1)c1ccccc1`, the result in assay [1] and in assay [2] was inactive. For the same compound, in assay [3], the AC50 is 85.9 µM (active).

For the compound `CCCCC(=O)O`, the result in assay [1] and in assay [2] was inactive.

`CCCCCCC=O`: the call in assay [1] and in assay [2] was inactive.

As for `CCc1occc(=O)c1O`, the compound was classed as inactive in assay [1], in assay [2] and in assay [3].

`O=C(O)CC(C(=O)O)S(=O)(=O)O` (stereo unspecified): the call in assay [1] and in assay [2] was inactive.

For `CC1=CCC2CC1C2(C)C` (stereo unspecified), in assay [1], the result was inactive.

`CCCCCCCCCC[N+](C)(CCCCCCCCCC)CCC[Si](OC)(OC)OC`: the values for the concentration at half-maximal activity (AC50) in assay [1], in assay [2] and in assay [3] were 5.04 µM (active), 16.1 µM (active) and 17 µM (active), respectively.

For the compound `Cc1ccc([N+](=O)[O-])cc1N`, the compound was called inactive in assay [1] and in assay [2].

As for `CCCCOCCOC(=O)COc1ccc(Cl)cc1Cl`, the compound was called inactive in assay [1] and in assay [2].

For `NC(=O)Nc1ccccc1`, the compound was called inactive in assay [1] and in assay [2].

On to `CCCCC(CC)COS(=O)(=O)O` (stereo unspecified), for which the result in assay [1] and in assay [2] was inactive.

On to `CCCCNC(=S)NCCCC`, for which the compound was called inactive in assay [1].

For `COC(=O)[C@H](Cc1ccccc1)NC(=O)[C@@H](N)CC(=O)O` (H-Asp-Phe-OMe), the result in assay [1] and in assay [2] was inactive.

Turning to `COc1ccc(-c2coc3cc(O)cc(O)c3c2=O)cc1`, in assay [1], the call was inactive. Besides, in assay [2], the AC50 was 0.86 µM (active).

On to `CCCC(CC)c1ccccc1` (stereo unspecified), for which the outcome in assay [1], in assay [2] and in assay [3] was inactive.

In the case of `O=C(O)c1cc(O)c2ccccc2c1O`, the outcome in assay [1] and in assay [2] was inactive. Further, the concentration at half-maximal activity (AC50) in assay [3] was 26 µM (active).

Regarding `C=C[C@@]1(C)CC(=O)[C@]2(O)[C@@]3(C)[C@@H](O)CCC(C)(C)[C@@H]3[C@H](O)[C@H](OC(C)=O)[C@@]2(C)O1`, the AC50 in assay [1] is 6.78 µM (active). The outcome in assay [2] was inactive.

For the compound `CC(C)(c1ccccc1)c1ccc(Nc2ccc(C(C)(C)c3ccccc3)cc2)cc1`, the compound was called inactive in assay [1] and in assay [3]. Further, in assay [2], the concentration at half-maximal activity (AC50) is 11.4 µM (active).

The values above are taken from PubChem BioAssay (EPA / NIEHS).
